Experimental data as given in the supplement of paper PMC8728848.
The entries come from a sample that favours the strongest signals as a whole.

Key:
Test in all cases: glycan array binding signal (z-score within array); higher = stronger binding
Conditions in all cases: glycan notation: IUPAC condensed, linker removed
[1] = target: Fuc(a1-2)Gal(b1-3)GlcNAc(b1-3)Gal(b1-4)Glc
Summary of the method: (§1)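 From the Consortium for Functional Glycomics database, 3228 arrays were curated, keeping only those whose protein sequence was available. Binding is given as a within-array Z-score averaged across arrays sharing a protein sequence and across linkers. Negative Z-scores can be read as non-binding.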

[2] = target: Fuc(a1-2)Gal(b1-3)[Fuc(a1-4)]GlcNAc(b1-2)Man(a1-3)[Fuc(a1-2)Gal(b1-3)[Fuc(a1-4)]GlcNAc(b1-2)Man(a1-6)]Man(b1-4)GlcNAc(b1-4)GlcNAc
Summary of the method: as §1

Fuc(a1-2)Gal(b1-4)Glc6S = target: Fuc(a1-2)Gal(b1-4)Glc6S
Summary of the method: as §1

[3] = target: Fuc(a1-2)Gal(b1-4)[Fuc(a1-3)]GlcNAc
Summary of the method: as §1

[4] = target: Fuc(a1-2)Gal(b1-4)[Fuc(a1-3)]GlcNAc(b1-2)Man(a1-3)[Fuc(a1-2)Gal(b1-4)[Fuc(a1-3)]GlcNAc(b1-2)Man(a1-6)]Man(b1-4)GlcNAc(b1-4)GlcNAc
Summary of the method: as §1

[5] = target: Fuc(a1-2)Gal(b1-4)[Fuc(a1-3)]GlcNAc(b1-3)Gal(b1-4)[Fuc(a1-3)]GlcNAc(b1-3)Gal(b1-4)[Fuc(a1-3)]GlcNAc
Summary of the method: as §1

[6] = target: Fuc(a1-2)[Gal(a1-3)]Gal(b1-4)Glc
Summary of the method: as §1

[7] = target: Fuc(a1-3)[Gal(b1-4)]GlcNAc(b1-4)Gal(b1-4)[Fuc(a1-3)]GlcNAc(b1-4)Gal(b1-4)[Fuc(a1-3)]GlcNAc
Summary of the method: as §1

[8] = target: Fuc(a1-3)[Neu5Ac(a2-3)]Gal(b1-4)GlcNAc(b1-3)GalNAc
Summary of the method: as §1

Fuc(a1-4)GlcNAc = target: Fuc(a1-4)GlcNAc
Summary of the method: as §1

[9] = target: Gal(a1-3)Gal(b1-4)[Fuc(a1-3)]GlcNAc(b1-2)Man(a1-3)[Gal(a1-3)Gal(b1-4)[Fuc(a1-3)]GlcNAc(b1-2)Man(a1-6)]Man(b1-4)GlcNAc(b1-4)GlcNAc
Summary of the method: as §1

Gal(a1-3)GalNAc = target: Gal(a1-3)GalNAc
Summary of the method: as §1

Gal(b1-3)GlcNAc = target: Gal(b1-3)GlcNAc
Summary of the method: as §1

[10] = target: Gal(b1-4)GlcNAc(b1-2)Man(a1-3)[Man(a1-6)]Man(b1-4)GlcNAc(b1-4)GlcNAc
Summary of the method: as §1

[11] = target: Gal(b1-4)GlcNAc(b1-2)[Gal(b1-4)GlcNAc(b1-4)]Man(a1-3)[Gal(b1-4)GlcNAc(b1-2)Man(a1-6)]Man(b1-4)GlcNAc(b1-4)GlcNAc
Summary of the method: as §1

Gal4S6S(b1-4)GlcNAc = target: Gal4S6S(b1-4)GlcNAc
Summary of the method: as §1

[12] = target: GlcNAc(a1-4)Gal(b1-4)GlcNAc
Summary of the method: as §1

[13] = target: GlcNAc(b1-2)Man(a1-3)[GlcNAc(b1-2)Man(a1-6)]Man(b1-4)GlcNAc(b1-4)[Fuc(a1-6)]GlcNAc
Summary of the method: as §1

GlcNAc(b1-3)Gal = target: GlcNAc(b1-3)Gal
Summary of the method: as §1

[14] = target: GlcNAc(b1-3)[GlcNAc(b1-6)]Gal(b1-4)GlcNAc
Summary of the method: as §1

[15] = target: Man(a1-2)Man(a1-2)Man(a1-6)[Man(a1-3)]Man
Summary of the method: as §1

[16] = target: Man(a1-2)Man(a1-3)[Man(a1-2)Man(a1-6)]Man
Summary of the method: as §1

[17] = target: Man(a1-2)Man(a1-3)[Man(a1-2)Man(a1-6)]Man(a1-6)[Man(a1-2)Man(a1-2)Man(a1-3)]Man
Summary of the method: as §1

[18] = target: Man(a1-2)Man(a1-3)[Man(a1-6)]Man(a1-6)[Man(a1-2)Man(a1-3)]Man(b1-4)GlcNAc(b1-4)GlcNAc
Summary of the method: as §1

[19] = target: Man(a1-2)Man(a1-6)[Man(a1-3)]Man(a1-6)[Man(a1-2)Man(a1-2)Man(a1-3)]Man
Summary of the method: as §1

[20] = target: Man(a1-2)Man(a1-6)[Man(a1-3)]Man(a1-6)[Man(a1-2)Man(a1-2)Man(a1-3)]Man(b1-4)GlcNAc(b1-4)GlcNAc
Summary of the method: as §1

Man(a1-3)[Man(a1-6)]Man = target: Man(a1-3)[Man(a1-6)]Man
Summary of the method: as §1

Man(b1-4)GlcNAc = target: Man(b1-4)GlcNAc
Summary of the method: as §1

[21] = target: Neu5Ac(a2-3)Gal(b1-4)GlcNAc(b1-3)Gal(b1-4)GlcNAc(b1-3)Gal(b1-4)GlcNAc
Summary of the method: as §1

[22] = target: Neu5Ac(a2-6)Gal(b1-4)GlcNAc(b1-3)Gal(b1-4)GlcNAc
Summary of the method: as §1

[23] = target: Neu5Ac(a2-6)Gal(b1-4)GlcNAc6S
Summary of the method: as §1

[24] = target: Neu5Ac(a2-8)Neu5Ac(a2-3)[GalNAc(b1-4)]Gal(b1-4)Glc
Summary of the method: as §1

[25] = target: Neu5Ac(a2-8)Neu5Ac(a2-8)Neu5Ac
Summary of the method: as §1

[26] = target: Neu5Gc(a2-3)Gal(b1-3)[Fuc(a1-4)]GlcNAc
Summary of the method: as §1

B1: DGL (Dioclea grandiflora), P08902 (protein)
chain: ADTIVAVELDSYPNTDIGDPNYPHIGIDIKSIRSKSTARWNMQTGKVGTVHISYNSVAKRLSAVVSYSGSSSTTVSYDVDLNNVLPEWVRVGLSATTGLYKETNTILSWSFTSKLKTNSIADENSLHFSFHKFSQNPKDLILQGDAFTDSDGNLELTKVSSSGDPQGNSVGRALFYAPVHIWESSAVVASFDATFTFLIKSPDREPADGITFFIANTDTSIPSGSGGRLLGLFPDAN
glycan array binding signal (z-score) [1]: -0.177
glycan array binding signal (z-score) [2]: -0.169
glycan array binding signal (z-score) (Fuc(a1-2)Gal(b1-4)Glc6S): -0.172
glycan array binding signal (z-score) [3]: -0.176
glycan array binding signal (z-score) [4]: -0.144
glycan array binding signal (z-score) [5]: -0.168
glycan array binding signal (z-score) [6]: -0.177
glycan array binding signal (z-score) [7]: -0.182
glycan array binding signal (z-score) [8]: -0.072
glycan array binding signal (z-score) (Fuc(a1-4)GlcNAc): -0.175
glycan array binding signal (z-score) [9]: -0.175
glycan array binding signal (z-score) (Gal(a1-3)GalNAc): -0.173
glycan array binding signal (z-score) (Gal(b1-3)GlcNAc): -0.172
glycan array binding signal (z-score) [10]: -0.151
glycan array binding signal (z-score) [11]: -0.161
glycan array binding signal (z-score) (Gal4S6S(b1-4)GlcNAc): -0.183
glycan array binding signal (z-score) [12]: -0.176
glycan array binding signal (z-score) [13]: 0.316
glycan array binding signal (z-score) (GlcNAc(b1-3)Gal): -0.178
glycan array binding signal (z-score) [14]: -0.183
glycan array binding signal (z-score) [15]: 5.91
glycan array binding signal (z-score) [16]: 9.67
glycan array binding signal (z-score) [17]: 3.48
glycan array binding signal (z-score) [18]: 6.68
glycan array binding signal (z-score) [19]: 7.91
glycan array binding signal (z-score) [20]: 6.41
glycan array binding signal (z-score) (Man(a1-3)[Man(a1-6)]Man): 3.63
glycan array binding signal (z-score) (Man(b1-4)GlcNAc): -0.186
glycan array binding signal (z-score) [21]: -0.183
glycan array binding signal (z-score) [22]: -0.178
glycan array binding signal (z-score) [23]: -0.179
glycan array binding signal (z-score) [24]: -0.178
glycan array binding signal (z-score) [25]: -0.175
glycan array binding signal (z-score) [26]: -0.179
